# Bioassay records deposited in PubChem BioAssay by National Center for Advancing Translational Sciences (NCATS).
# An excerpt weighted towards active compounds, which were near 0.99% of everything screened.
# TRPV1 potentiator: human TRPV1 potentiation. TRPV1-expressing cells, Fluo-8 calcium influx, capsaicin EC20 potentiation. potentiation, % at 8.33 µM. actives 0.02% (n = 320,000). AID 540277; in the data active means potentiation above about 80%; inconclusive means between about 30% and that limit
#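 Fluo-8 calcium influx in TRPV1-expressing cells, kinetic read (ex 480/em 520 nm). Compound added and read 3 min for agonist activity, followed by capsaicin at EC20 final and 2 min further read for enhancement.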
# TRPV1 ag: activates the human vanilloid receptor TRPV1; TRPV1-expressing cells, Fluo-8 calcium influx, agonist mode; actives 0.19% (n = 320,000); activation, % at 8.33 µM; Q8NER1; in the data active means activation above about 80%; inconclusive means between about 30% and that limit
#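 Fluo-8 calcium influx in TRPV1-expressing cells, kinetic read (ex 480/em 520 nm). Compound added and read 3 min for agonist activity, followed by capsaicin at EC20 final and 2 min further read for enhancement.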
# TRPML1 agonist: activates the human TRPML1 channel. Q9GZU1. TRPML1-expressing cells, Ca2+ dye fluorescence, FDSS. activation, % (concentration not given with the values). actives 0.12% (n = 410,000). AID 624414; in the data active means activation above about 50%; inconclusive means mostly about 30% to 49%
# Target sequence (Q9GZU1 whole entry, looked up): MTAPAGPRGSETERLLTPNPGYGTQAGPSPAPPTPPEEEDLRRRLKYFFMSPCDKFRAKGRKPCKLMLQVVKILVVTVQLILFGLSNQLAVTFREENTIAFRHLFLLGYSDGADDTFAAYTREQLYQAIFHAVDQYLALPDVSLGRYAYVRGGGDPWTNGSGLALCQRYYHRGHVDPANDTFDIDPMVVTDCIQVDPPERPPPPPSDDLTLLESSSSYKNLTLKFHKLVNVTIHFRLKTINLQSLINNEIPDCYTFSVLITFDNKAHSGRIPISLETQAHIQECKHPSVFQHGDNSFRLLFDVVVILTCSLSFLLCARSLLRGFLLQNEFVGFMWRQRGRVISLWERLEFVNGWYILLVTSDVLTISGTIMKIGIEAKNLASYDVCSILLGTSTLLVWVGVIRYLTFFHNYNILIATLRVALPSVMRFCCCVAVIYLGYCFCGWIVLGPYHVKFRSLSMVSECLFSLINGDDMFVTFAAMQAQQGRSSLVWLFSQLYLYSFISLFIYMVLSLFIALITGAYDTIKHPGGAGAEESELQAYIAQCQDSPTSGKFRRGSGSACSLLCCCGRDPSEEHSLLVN
#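 Cells: TRPML1-DL, 1X Tet inducer, ~16 h at 37 degrees C/5% CO2. Dye: ABD Ca8 no-wash + quencher, 45-90 min RT. Read: 10 s baseline, compound add, 110 s agonist phase; 54-4 EC80 (4uM final), 110 s antagonist phase.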
# TRPML1 inh: inhibitors of human TRPML1 channel | actives 0.02% (n = 390,000) | TRPML1-inducible cells, Ca2+ dye fluorescence, FDSS; stronger effect = lower value; inhibition of EC80 agonist-evoked calcium signal | activity change, negative = inhibition, % (no concentration beside the values) | Q9GZU1; in the data active means activity change below about -50%; inconclusive means between about -30% and that limit;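 further: stimulus is agonist 54-4 at its EC80 concentration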
#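 Calcium fluorescence in TRPML1-DL cells induced overnight with Tet: a 110 s read after compound pin addition, then a 110 s antagonist read after challenge with 54-4 at 4 uM final (EC80).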
# TRHR agonist-1: TRH receptor (human) agonism. activation, % at 2 µM. actives 0.18% (n = 360,000). TRHR cells, calcium flux fluo-8, FDSS agonist mode. P34981; in the data active means activation above about 30%
#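 TRHR-expressing cells, plated overnight in medium with 10% serum, were loaded with fluo-8 calcium dye at room temperature. After a 10 s baseline, library compound was pin-added and calcium release was recorded kinetically (ex 480/em 530) as agonist response.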
# TRHR enhancer-1: TRH receptor (human) allosteric enhancement. enhancement, % at 2 µM. AID 493056. actives 0.66% (n = 360,000). TRHR cells, fluo-8 calcium fluorescence, EC20 TRH enhancement; in the data active means enhancement above about 30%
#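 Enhancer read-out: after compound pinning and an initial kinetic agonist-mode read, an EC20 of TRH (10 nM final) was injected and fluo-8 calcium signal (Ex 480/Em 530) followed at 1 s/cycle for 100 cycles in TRHR-expressing cells.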
# TRHR enhancer-2: confirmation of human TRH receptor allosteric enhancers; TRH receptor cell assay, enhancer confirmation qHTS; activity change, negative = inhibition, % at 46.1 µM; AID 493076; 970 tested, under 10 active; shares compounds with TRHR enhancer-1;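 further: compound effect scored on response to added TRH at EC20 of 10 nM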
# TRHR agonist-2: human TRH receptor agonism confirmation; shares compounds with TRHR enhancer-1; TRHR-expressing cells, agonist activation read-out; Potency, µM (titrated, usually from 46.1 µM), actives largely listed as activators; actives 8% (n = 970); further: nearly all actives have a fitted effect of over 75% in size
# A number is an active result; - = inactive; ? = inconclusive; . = not tested or not shown. Unless noted, the call rests on the fitted dose curve; in most records, active means well fitted curve in the direction sought with a large enough effect; inconclusive means small, poorly fitted or top-dose-only effect, or another doubt; inactive means no such curve, though single readings can be large; an effect the other way counts as inactive or inconclusive.
SMILES,TRPV1 potentiator,TRPV1 ag,TRPML1 agonist,TRPML1 inh,TRHR agonist-1,TRHR enhancer-1,TRHR enhancer-2,TRHR agonist-2
Cc1ccc(C)c(C2=CSC3=NCCN23)c1,-,-,-,-,-,67.6,-,-
Cc1nn(Cc2ccccc2)c(C)c1NC(=O)CCCn1nc(C)c([N+](=O)[O-])c1C,-,-,-,-,-,-,.,.
CCCCCCCCCC[n+]1ccc(/C=C/c2c[nH]c3ccccc23)cc1,.,.,68,.,.,.,.,.
CCc1ccc2oc(-c3ccc(C)c(NC(=O)COc4ccccc4Cl)c3)nc2c1,.,.,-,.,.,.,.,.
COc1ccc(-c2cc(C(F)(F)F)nc(SCCC(=O)Nc3ccc(F)cc3F)n2)cc1,.,.,-,-,-,-,.,.
CN(C)/[N+]([O-])=N/Oc1cc(O/[N+]([O-])=N/N2CCCC2CO)c([N+](=O)[O-])cc1[N+](=O)[O-] (configuration not stated),.,.,-,-,.,.,.,.
Cc1cc(N2CCC(C(=O)Nc3ccc(F)cc3C)CC2)n2nc(C)c(-c3ccc(Cl)cc3)c2n1,.,.,-,-,-,-,.,.
CC1=C(C(=O)OCC(C)C)C(c2cc3c(cc2Br)OCO3)NC(=O)N1C (configuration not stated),-,-,-,-,-,52.7,-,?
COc1cc(OC)c(OC)cc1/C=C1\Oc2cc(OS(C)(=O)=O)ccc2C1=O,-,-,-,-,38,-,-,?
COCCNC(=O)c1cnn2c1NC(c1ccco1)CC2C(F)(F)F (configuration not stated),-,-,-,-,-,-,.,.
Nc1c(C(=O)Nc2nccs2)sc2nc(-c3cccs3)cc(C(F)(F)F)c12,-,-,-,-,-,-,.,.
CC1=CC(C)(C)Nc2ccc(C)cc21,-,-,-,-,-,-,.,.
Oc1c(/C=N/c2ccccn2)sc2ccccc12,-,-,-,-,-,41,-,?
COc1ccccc1CNC(=O)N1CCN(S(=O)(=O)c2ccc(C)cc2)CC1,-,-,-,-,-,42,-,-
Cc1ccc(C)c(C2=CSC3=NS(=O)(=O)CCN23)c1,-,-,-,-,-,-,.,.
O=C(CSc1nnc(-c2ccc(Cl)cc2)n1-c1ccc(Cl)cc1)N/N=C/c1ccco1,-,-,-,-,-,48,-,-
CCCC(=O)NCCCc1nc2ccccc2n1C(C)C,-,-,-,-,-,47,-,-
CN(CCCn1c(=S)[nH]c2ncccc2c1=O)Cc1ccccc1,-,-,-,-,-,46.5,-,-
COc1ccc(COC(=O)C2=C(C)NC(=O)NC2c2ccccc2)cc1 (configuration not stated),-,-,-,-,-,44,-,-
Cc1[nH]n(-c2ccccc2)c(=O)c1C=NC1CCCCC1,-,-,-,-,-,44,-,-
Cc1ccc(CCNC(=O)Cn2c(-c3cccs3)cc3ccccc32)cc1,.,.,-,-,-,-,.,.
CCCCCCCCCC[n+]1ccc(/C=C/c2c(C)[nH]c3ccccc23)c2ccccc21,.,.,-,.,.,.,.,.
Cc1cccc(C(=O)Oc2ccccc2C(=O)N2CCOCC2)c1,-,-,-,-,-,52,-,-
Cc1ccnc2ccc(F)cc12,.,.,-,.,.,.,.,.
S=c1nc(-c2sccc2OCc2ccc(Cl)cc2Cl)[nH][nH]1,-,-,-,-,-,51,?,-
CCc1cc(-c2n[nH]c(C)c2-c2nc(C)cs2)c(O)cc1OC,-,-,-,-,-,45.2,?,-
O=S(=O)(NCC1CCCO1)c1ccc(Cl)cc1 (configuration not stated),-,-,.,.,-,46,-,-
CC(C)CCNC(=O)NC(=O)CSc1ccc(S(=O)(=O)N2CCOCC2)cn1,-,-,-,-,-,63.4,-,-
O=C(Cn1nnc2ccccc21)C1CC1,-,-,-,-,-,47,-,-
O=C(Nc1cccnc1)c1ccc(N2CCOCC2)c([N+](=O)[O-])c1,-,?,-,-,-,-,.,.
